Measured values published in PubChem BioAssay AID1851 (National Center for Advancing Translational Sciences (NCATS), 2009).
Where “and” joins values, the source holds several entries; their conditions need not be identical. Equal values may be shown once. In all, about 16,000 compounds went through this assay and about 2,600 (16%) were called active. Inconclusive results (about 20%) are left out. Many of the other results were omitted from the sample, so actives are more common in it than they were. Values without a mark were called inactive. The call rests on the fitted dose curve; in most records, active means well fitted curve in the direction sought with a large enough effect; inconclusive means small, poorly fitted or top-dose-only effect, or effect the other way; inactive means no such curve, though single readings can be large or run the other way.

molecular target: Cytochrome P450 2D6 (Homo sapiens) (UniProt P10635); assay: Cytochrome panel assay with activity outcomes; settings: recombinant CYP, pro-luciferin dealkylation, luminescence, p450-cyp2d6; series mostly up to 57.1 µM; activity, negative = inhibition: at the top concentration
Sequence (P10635 whole entry, looked up): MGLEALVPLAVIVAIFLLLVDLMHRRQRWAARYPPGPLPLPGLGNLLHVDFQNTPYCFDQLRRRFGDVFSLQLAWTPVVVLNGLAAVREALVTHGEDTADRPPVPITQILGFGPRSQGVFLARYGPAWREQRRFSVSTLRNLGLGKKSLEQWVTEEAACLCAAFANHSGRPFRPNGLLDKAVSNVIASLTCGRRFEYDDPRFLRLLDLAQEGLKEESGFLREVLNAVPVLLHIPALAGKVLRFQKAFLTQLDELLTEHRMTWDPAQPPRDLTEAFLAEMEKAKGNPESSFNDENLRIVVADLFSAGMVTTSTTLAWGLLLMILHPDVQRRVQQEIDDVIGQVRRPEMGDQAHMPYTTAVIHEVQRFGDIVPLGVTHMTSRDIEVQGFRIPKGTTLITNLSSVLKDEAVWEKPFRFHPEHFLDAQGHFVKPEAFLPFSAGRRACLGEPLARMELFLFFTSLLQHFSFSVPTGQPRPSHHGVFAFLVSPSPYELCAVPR
Experimental: The P450 gene superfamily is involved in the metabolism and clearance of xenobiotics. This assay used various human CYP P450 isozymes to measure the dealkylation of various pro-luciferin substrates to luciferin. The luciferin is then measured by luminescence after the addition of a luciferase detection reagent. Pro-luciferin substrate concentration in the assay was equal to its KM for its CYP P450 isozyme. Inhibitors and some substrates limit the production of luciferin, and decrease measured luminescence.
NCGC Assay Protocol Summary:
1, Reagent, 2 uL, Isozyme and Pro-Luciferin
2, Library compounds, 23 nl, 40 uM to 0.24 nM dilution series
3, Controls, 23 nl, Isozyme specific inhibitor
4, Reagent, 2 uL, NADPH regeneration solution
5, Incubation time, 60 min, Isozyme specific temperature
6, Reagent, 4ul, Detection reagent
7, Incubation time, 20 min, Isozyme specific temperature
8, Detection, 1 sec, ViewLux luminescent read
The luciferase-based P450-GloTM Screening Systems were obtained from Promega (Madison, WI) for CYP 1A2 (V9770), CYP 2C9 (V9790), CYP2 C19 (V9880), CYP 2D6 (V9890), and CYP 3A4 Luciferin-PPXE (V9910) and were adapted for 1,536-well microplates and an automated protocol. The control compounds furafylline for 1A2 (F124), sulfaphenazole for CYP 2C9 (S0758), ketoconazole for CYP 2C19 (K1003), quinidine for 2D6 (Q3625), and ketoconazole for 3A4 (K1003) were purchased from Sigma Aldrich (St. Louis, MO). Recombinant P450 enzymes were obtained from baculovirus constructs expressed in insect cells (BD/Gentest).
Medium-binding white solid Kalypsys plates used. Mixtures kept on ice. 1A2: 10 nM 1A2, 100 uM Luc-ME, 100 mM KPO4; 2C9: 10 nM 2C9, 100 uM Luc-H, 25 mM KPO4; 2C19: 5 nM 2C19, 10 uM Luc-H EGE, 50 mM KPO4; 2D6: 5 nM 2D6, 30 uM Luc-ME EGE, 100 mM KPO4; 3A4: 10 nM, 25 uM Luc-PPXE. All amounts are reflected in their final concentration, working concentration is 2x.
NADPH regeneration solution: 1.3 mM NADP+, 3.3 mM glucose-6-phosphate, 3.3 mM MgCl2, 0.4 U/mL glucose-6-phosphate dehydrogenase for all isozymes, 200 mM KPO4 for 3A4. Mixture prepared at RT but kept on ice during automated run.
RT incubation in auxilliary plate hotel for 1A2, 2D6, and 3A4; 37C for 2C9 and 2C19.
Keywords: P450, CYP1A2, CYP2C19, CYP2C9, CYP2D6, CYP3A4, Luciferase, MLSMR, MLSCN, NIH Roadmap, qHTS, NCGC
On the % scale 0 is the no-effect control and ±100 the full control effect.

Row | SMILES | activity, negative = inhibition | AC50
1 | Cc1ccc(S(=O)ON2CCC(C(=O)O)(c3ccccc3)CC2)cc1 (centres undefined) | 20.9% [at 11.4 µM] | –
2 | c1ccc(N2CC3(CCNCC3)C2)cc1 | -20.1% | –
3 | CCCCN1C(=O)/C(=C/c2ccc(N(C)C)cc2)C(=O)N(Cc2ccco2)C1=O | 2.94% | –
4 | O=C(COc1ccc2ccccc2c1)N1CCN(CC2CC3C=CC2C3)CC1 (centres undefined) | – | 5.01 µM (active)
5 | CC(=O)O[C@H]1C[C@@H](O[C@@H]2[C@H](C)O[C@H](O[C@@H]3[C@H](C)O[C@H](O[C@@H]4CC[C@@]5(C)[C@@H](CC[C@]6(C)[C@]5(C)C[C@H](O)[C@]5(C)[C@@H](C7=CC(=O)OC7)CC[C@@]56O)C4)C[C@@H]3O)C[C@@H]2O)O[C@@H](C)[C@H]1O[C@H]1O[C@@H](CO)[C@@H](O)[C@@H](O)[C@@H]1O | 2.58% [at 25.6 µM] | –
6 | CCOc1ccc(C2C(C#N)=C(N)Oc3c2c(=O)oc2ccccc32)cc1 (centres undefined) | -8.83% | –
7 | c1ccc(N2CCCC3(CCNCC3)C2)cc1 | – | 7.94 µM (active)
8 | c1cc(CN2CCC3(CCNCC3)CC2)ccn1 | 10.6% | –
9 | Cc1nc(N)sc1CCN | -0.208% | –
10 | Cc1ccc(CCN2CC(C(=O)N3CCC4(CC3)OCCO4)CC2=O)cc1 (centres undefined) | 5.9% | –
11 | COC(=O)Nc1nc2ccc(C(=O)c3cccs3)cc2[nH]1 | -5.24% [at 25.6 µM] | –
12 | CCN(CC)CC#CCOC(=O)[C@@](O)(c1ccccc1)C1CCCCC1 | – | 10 µM (active)
13 | CCCn1c(C)c(C(=O)c2cccc3ccccc23)c2ccccc21 | – | inactive
14 | COc1ccc(C(=O)c2c(C)n(CCN3CCOCC3)c3cc(I)ccc23)cc1 | 6.13% | –
15 | c1cnc(N2CC[C@@]3(CCCNC3)C2)nc1 | – | 7.94 µM (active)
16 | CN(C)CCN(C)CCc1ccc(Cl)c(Cl)c1 | -0.0606% | –
17 | O=C(Cc1ccc(Cl)c(Cl)c1)N1CCCC[C@H]1CN1CCCC1 | – | 7.94 µM (active) and 2.51 µM (active)
18 | O=C(O)[C@H]1CCN1 | -3.77% | –
19 | COc1ccc2c(c1O)-c1c(OC)c(OC)cc3c1[C@H](C2)N(C)CC3 | -10.8% [at 25.6 µM] | –
20 | CCC1(CCSC(=N)N)C(=O)NC(=O)NC1=O | 12.5% [at 11.4 µM] | –
21 | N[C@@H](CP(=O)(O)O)C(=O)O | -1.79% [at 11.4 µM] | –
22 | CNC(=S)NC1CC2CCCC(C1)N2CC(C)C (centres undefined) | – | 5.01 µM (active)

Row | SMILES | activity, negative = inhibition | AC50
23 | CCOC(=O)N(c1ccccc1)P1(=S)OCCO1 | 4.06% | –
24 | O=C(c1ccccc1F)c1cn(CC(=O)N2CCOCC2)c2ccccc12 | -6.53% | –
25 | COc1ccc2c(c1OC)CN1CCc3cc4c(cc3[C@H]1C2)OCO4 | – | 0.0631 µM (active)
26 | CCC(COC(=O)NC)NC(=O)Oc1ccccc1 (centres undefined) | -14% | –
27 | Nc1nc(N)c(N=Nc2ccc([As](=O)(O)O)cc2)c(=O)[nH]1 | 13.1% [at 11.4 µM] | –
28 | FC(F)(F)c1nc2ccc(SSc3ccc4nc(C(F)(F)F)[nH]c4c3)cc2[nH]1 | -8.27% [at 11.4 µM] | –
29 | CCN(CC)C(=O)N[C@@H]1C[C@H]2c3cccc4[nH]cc(c34)C[C@@H]2N(C)C1 | – | 15.8 nM (active) and 10 nM (active)
30 | NC(=NCCc1ccc(I)cc1)SCCCc1cnc[nH]1 | 9.29% | –
31 | O=S1(=O)N(CCN2CC=C(c3c[nH]c4cc(F)ccc34)CC2)c2cccc3c2N1CCC3 | – | 0.2 µM (active)
32 | Cc1ncsc1CCCl | – | 12.6 µM (active)
33 | C[C@@H]1O[C@H](OC2[C@@H](O)[C@H](O)C(O)[C@H](O)[C@H]2O)[C@@H](N)C[C@@H]1N=C(N)C(=O)O (some centres undefined) | 3.95% [at 11.4 µM] | –
34 | O=C(/C=C\c1ccc(Cl)cc1)N[C@@]12CCC(=O)[C@@H]3Oc4c(O)ccc5c4[C@@]31CCN(CC1CC1)[C@@H]2C5 | – | 5.01 µM (active)
35 | Cc1cc(C)cc(NC(=S)NC2CC3CCC(C2)N3Cc2ccco2)c1 (centres undefined) | – | 17.8 µM (active)
36 | O=c1cc(-c2ccc(O)c(O)c2)oc2cc(O)cc(O)c12 | -1.91% [at 25.6 µM] | –
37 | CCCc1cc2c(n1CCO)C(C)C1CN(C(=O)c3ccccc3)C(C)(C(=O)OC)C21 (centres undefined) | -9.47% | –
38 | CCOC(=O)C1=C(C)OC(N)=C(C#N)C12C(=O)N(C)c1ccccc12 (centres undefined) | 22.5% | –
39 | Cc1cc(C)c(-n2c(O)c(C=NCCN3CCOCC3)c(=O)[nH]c2=O)c(C)c1 | 4.79% | –
40 | N#CC(C#N)=Cc1cc(O)c(O)c(O)c1 | -3.79% | –
41 | Cc1ccc(N2C(=O)/C(=C/c3ccc(CN(CCC#N)S(C)(=O)=O)o3)C(=O)NC2=S)cc1C | 4.47% | –
42 | C[C@H](CC(C#N)(c1ccccc1)c1ccccc1)N1CCCCC1 | – | 2.51 µM (active)
43 | O=S(=O)(c1ccccc1)N1CCCCC1c1cccnc1 (centres undefined) | -14.3% | –
44 | CCNC(=O)[C@@H]1O[C@@H](n2cnc3c(N)ncnc32)[C@H](O)[C@H]1O | 1.61% | –
